Here are results for 37 molecules from PubChem BioAssay (Tox21).

Several values for one entry are separate records, joined by “and”; a condition that tells them apart may be missing. Equal entries are not always repeated. Results filed as inconclusive are left out. Activity calls are given as the source filed them. Calls follow the shape of the dose curve; as a rule, active = well fitted curve in the direction sought with a large enough effect in the repeat runs; inconclusive = weak or mixed curves; inactive = no such curve, though single readings can be large; an effect the other way counts as inactive or inconclusive.
% is scaled to controls: 0 for no effect and ±100 for the full control effect.

The first test in a line: Human pregnane X receptor (PXR) small molecule agonists, qHTS cell viability counter screen (AID 1346977). Also: nearly all actives have a fitted effect of over 50% in size. Also: potency is read from the fitted curve at half-maximal effect. The conditions noted are these: PXR-Luc HepG2 viability, CellTiter-Fluor, 24 h; series mostly up to 92.4 µM; activity change, negative = cytotoxicity: at the top concentration. Put shortly:
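PXR-Luc HepG2 cells (2,000/well, 5% charcoal-stripped FBS) preincubated 5 hr, then exposed to compounds 24 hr at 37 C. Viability read in the same wells by CellTiter-Fluor fluorescence, reagent added at 23 hr, 1 hr incubation.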
On the technique in general: qHTS replaces the single test concentration by a dilution series.
For the molecule `CCCCCCCCCCCCCCCCCCn1cc[n+](C)c1`, the Potency was 8.58 µM (active).
For `N#CC(Cl)Cl`, the “activity change, negative = cytotoxicity” value was -3.04% (inactive).
As for `Nc1ccccc1C(=O)OC/C=C/c1ccccc1`, the “activity change, negative = cytotoxicity” value was -8.01% (inactive).
For `CN(CCCC(=O)c1cccnc1)N=O`, the “activity change, negative = cytotoxicity” value was -0.288% (inactive).
For the molecule `C[C@H]1CC[C@@H]2[C@@H](C)[C@H]3[C@H](C[C@H]4[C@@H]5CC=C6CC(O[C@@H]7O[C@H](CO)[C@H](O)[C@H](O[C@@H]8O[C@H](CO)[C@@H](O)[C@H](O)[C@H]8O)[C@H]7O[C@H]7O[C@@H](C)[C@H](O)[C@@H](O)[C@H]7O)CC[C@]6(C)[C@H]5CC[C@]34C)N2C1` (stereo partly specified), the Potency was 11.2 µM (active).
For `CCCSP(=O)(OCC)SCCC`, the “activity change, negative = cytotoxicity” value was -0.635% (inactive).
For the molecule `CCOP(=S)(OCC)SCS(=O)(=O)C(C)(C)C`, the “activity change, negative = cytotoxicity” value was -4.2% (inactive).
`C[C@@H](Oc1ccc(Cl)cc1Cl)C(=O)O`: the “activity change, negative = cytotoxicity” value was 2.04% (inactive).
With `COCC(=O)N(c1c(C)cccc1C)[C@H](C)C(=O)OC`, the “activity change, negative = cytotoxicity” value was 1.84% (inactive).
The same measure, in the same setting: under `COC[C@H](C)N(C(=O)CCl)c1c(C)csc1C` stands -1.5% (inactive); under `Cc1c(Cl)c(=O)oc2cc(OP(=O)(OCCCl)OCCCl)ccc12`, 23.1% [at 42.5 µM] (inactive).
Regarding `SCc1ccco1`, the “activity change, negative = cytotoxicity” value is 0.905% (inactive).
On the same count and under the same terms, in the case of `Nc1ccccc1C(=O)Oc1ccc2ccccc2c1` it was -4.75% (inactive); in that of `CC(C)CCCCCCCOP(=O)(Oc1ccccc1)Oc1ccccc1`, -9.35% (inactive).
For the molecule `O=C(O)COc1nc(Cl)c(Cl)cc1Cl`, the “activity change, negative = cytotoxicity” value is 1.37% (inactive).
Take `CC(C)(C)C(O)/C(=C\c1ccc(Cl)cc1Cl)n1cncn1` (stereo unspecified): the Potency was 74 µM (active).
Turning to `CC(c1ccc(O)cc1)c1ccc(O)cc1`, the Potency entry is “inactive”.
Take `COC(=O)N(C(=O)N1COC2(C(=O)OC)Cc3cc(Cl)ccc3C2=N1)c1ccc(OC(F)(F)F)cc1` (stereo unspecified): the “activity change, negative = cytotoxicity” value was 0.0231% [at 42.5 µM] (inactive).
With `CC(C)CC(C)(c1ccc(O)cc1)c1ccc(O)cc1`, the Potency was 50.1 µM (active).
As for `ClC1=C(Cl)[C@]2(Cl)[C@H]3[C@H]([C@H]4C=C[C@H]3C4)[C@@]1(Cl)C2(Cl)Cl`, the “activity change, negative = cytotoxicity” value is -12.9% (inactive).
As for `Cc1ccc(CCl)cc1`, the “activity change, negative = cytotoxicity” value is 1.88% (inactive).
Still for that read-out and setting: in the case of `Cc1cc(Cl)ccc1O[C@H](C)C(=O)O` it was -1.5% (inactive); in that of `CCOC(=O)c1ccccc1S(=O)(=O)NC(=O)Nc1nc(Cl)cc(OC)n1`, -1.76% (inactive).
As for `CC(C)OS(C)(=O)=O`, the “activity change, negative = cytotoxicity” value is 0.658% (inactive).
`N#CSCSC#N`: the Potency was 39.8 µM (active) and 53.9 µM (active).
The same measure, in the same setting: in the case of `COc1cccc2c1C(=O)c1c(O)c3c(c(O)c1C2=O)C[C@@](O)(C(=O)CO)CC3OC1CC(N2CCOC(OC)C2)C(O)C(C)O1` (stereo partly specified) it was 0.168 µM (active).
For `CCOP(=O)(NC(C)C)Oc1ccc(SC)c(C)c1` (stereo unspecified), the “activity change, negative = cytotoxicity” value was 0.826% (inactive).
For `CC[C@H]1C[C@@H]2C[C@H]3c4[nH]c5ccc(OC)cc5c4CCN(C2)[C@@H]13`, the Potency is 47.7 µM (active).
In the case of `Oc1ccc(C2(c3ccc(O)cc3)CCCCC2)cc1`, the Potency is 57.9 µM (active).
In the case of `O=[N+]([O-])c1cc(C(F)(F)F)c(Cl)c([N+](=O)[O-])c1Cl`, the Potency was 27.3 µM (active).
For `COC(=O)N(C(=O)N1CO[C@@]2(C(=O)OC)Cc3cc(Cl)ccc3C2=N1)c1ccc(OC(F)(F)F)cc1`, the “activity change, negative = cytotoxicity” value was -5% (inactive).
With `OC(c1ccc(Cl)cc1)(c1ccc(Cl)cc1)C(Cl)(Cl)Cl`, the “activity change, negative = cytotoxicity” value is 3.08% (inactive).
Same read-out and setting: in the case of `Oc1cccc(-c2ccccc2)c1` it was -1.37% (inactive); in that of `CS(=O)(=O)c1ccc(C(=O)C2C(=O)CCCC2=O)c([N+](=O)[O-])c1`, 6.1% (inactive); in that of `CC(Cc1ccc(C(C)(C)C)cc1)CN1C[C@@H](C)O[C@@H](C)C1` (stereo partly specified), 0.258% (inactive).
`CC(=O)[O-].[Tl+]`: the Potency was 27.5 µM (active).
With `CCOC(=O)C1(c2ccccc2)CCN(CCC(C#N)(c2ccccc2)c2ccccc2)CC1`, the “activity change, negative = cytotoxicity” value is 0.259% [at 42.5 µM] (inactive).

A further test can be described thus: Caspase-3/7 induction in HepG2 cells by small molecules, qHTS assay (AID 1346978). Also: nearly all actives have a fitted effect of over 15% in size. The conditions noted are these: HepG2 caspase-3/7 activation, Caspase-Glo luminescence, 17 h; series mostly up to 92.4 µM; caspase activation: at the top concentration. In a few lines:
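Wild-type HepG2 cells, 2,000/well, settled 5 hr at 37 C and 5% CO2, then compound-treated for 17 hr; caspase-3/7 activity read by luminescent Caspase-Glo 3/7 after 30 min at room temperature.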
On to `Nc1ccccc1C(=O)OC/C=C/c1ccccc1`, for which the “caspase activation” value was 0.714% (inactive).
With `C[C@H]1CC[C@@H]2[C@@H](C)[C@H]3[C@H](C[C@H]4[C@@H]5CC=C6CC(O[C@@H]7O[C@H](CO)[C@H](O)[C@H](O[C@@H]8O[C@H](CO)[C@@H](O)[C@H](O)[C@H]8O)[C@H]7O[C@H]7O[C@@H](C)[C@H](O)[C@@H](O)[C@H]7O)CC[C@]6(C)[C@H]5CC[C@]34C)N2C1` (stereo partly specified), the “caspase activation” value is -15.4% (inactive).
In the case of `C[C@@H](Oc1ccc(Cl)cc1Cl)C(=O)O`, the “caspase activation” value was -5.54% (inactive).
With `Cc1c(Cl)c(=O)oc2cc(OP(=O)(OCCCl)OCCCl)ccc12`, the “caspase activation” value was -2.08% [at 42.5 µM] (inactive).
For `SCc1ccco1`, the “caspase activation” value was 1.99% (inactive).
Still for that read-out and setting: in the case of `Nc1ccccc1C(=O)Oc1ccc2ccccc2c1` it was -0.589% (inactive); in that of `CC(C)CCCCCCCOP(=O)(Oc1ccccc1)Oc1ccccc1`, -2.24% (inactive).
With `O=C(O)COc1nc(Cl)c(Cl)cc1Cl`, the “caspase activation” value is 2.14% (inactive).
On to `COC(=O)N(C(=O)N1COC2(C(=O)OC)Cc3cc(Cl)ccc3C2=N1)c1ccc(OC(F)(F)F)cc1` (stereo unspecified), for which the “caspase activation” value is -4.64% [at 42.5 µM] (inactive).
For the molecule `ClC1=C(Cl)[C@]2(Cl)[C@H]3[C@H]([C@H]4C=C[C@H]3C4)[C@@]1(Cl)C2(Cl)Cl`, the “caspase activation” value is -3% (inactive).
As to `Cc1cc(Cl)ccc1O[C@H](C)C(=O)O`, the “caspase activation” value is 0.256% (inactive).
Consider `CCOP(=O)(NC(C)C)Oc1ccc(SC)c(C)c1` (stereo unspecified), for which the “caspase activation” value is 3.57% (inactive).
The same measure, in the same setting: under `CC[C@H]1C[C@@H]2C[C@H]3c4[nH]c5ccc(OC)cc5c4CCN(C2)[C@@H]13` stands 6.24% (inactive); under `COC(=O)N(C(=O)N1CO[C@@]2(C(=O)OC)Cc3cc(Cl)ccc3C2=N1)c1ccc(OC(F)(F)F)cc1`, 0.948% (inactive); under `OC(c1ccc(Cl)cc1)(c1ccc(Cl)cc1)C(Cl)(Cl)Cl`, 2.15% (inactive).
Still for that read-out and setting: in the case of `Oc1cccc(-c2ccccc2)c1` it was 4.51% (inactive).
Still for that read-out and setting: under `CS(=O)(=O)c1ccc(C(=O)C2C(=O)CCCC2=O)c([N+](=O)[O-])c1` stands -0.287% (inactive).
With `CC(Cc1ccc(C(C)(C)C)cc1)CN1C[C@@H](C)O[C@@H](C)C1` (stereo partly specified), the “caspase activation” value is 0.978% (inactive).
With `CCOC(=O)C1(c2ccccc2)CCN(CCC(C#N)(c2ccccc2)c2ccccc2)CC1`, the “caspase activation” value is -2.21% [at 42.5 µM] (inactive).
